Data as given in PubChem BioAssay AID1159580 (chemical genetic matrix, 2015).
“And” between values parts separate entries of the source, which are not always exact repeats. Equal entries are not always repeated. The campaign covered roughly 5,500 compounds. About 2,000 (36%) were called active. Inconclusive results (about 18%) are left out. Rule as the data show it: active = normalized growth mostly below about 0.91 (no sharp cut-off); inconclusive = no clear call, values can overlap the other calls; inactive = mostly above about 0.92. The list shows a part of the results.

Assay: chemical genetic growth profiling, strain panel (AID 1159580);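 also: tested at 20 µM; growth read once vehicle control cultures reached saturation at 30 °C; 1 = growth at the plate median or of vehicle wells; lower values mean less growth of the strain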
Conditions: S. cerevisiae deletion strains, growth OD

Measured: normalized growth

CCN1CCCC(OC(=O)C(c2ccccc2)c2ccccc2)C1 (stereo not drawn)
inactive: locus YAL021C, strain ccr4, active compounds read low 0.978 | locus YAL026C, strain drs2, active compounds read low 0.99 | locus YAL030W, strain snc1, active compounds read low 0.989 | locus YBL061C, strain skt5, active compounds read low 0.982 | locus YBR009C, strain hhf1, active compounds read low 0.992 | locus YBR021W, strain FUR4, active compounds read low 1.03 | locus YBR023C, strain chs3, active compounds read low 0.973 | locus YBR171W, strain sec66, active compounds read low 0.99 | locus YBR229C, strain ROT2, active compounds read low 1.01 | locus YBR231C, strain swc5, active compounds read low 0.989 | locus YBR279W, strain paf1, active compounds read low 0.998 | locus YCL011C, strain gbp2, active compounds read low 1 | locus YCL016C, strain dcc1, active compounds read low 0.973 | locus YCL029C, strain bik1, active compounds read low 1.01 | locus YCL061C, strain MRC1, active compounds read low 0.989 | locus YCL069W, strain vba3, active compounds read low 0.989 | locus YCR088W, strain abp1, active compounds read low 0.978 | locus YDL005C, strain med2, active compounds read low 0.982 | locus YDL035C, strain GPR1, active compounds read low 1.03 | locus YDL040C, strain nat1, active compounds read low 0.98 | locus YDL074C, strain BRE1, active compounds read low 1.01 | locus YDL101C, strain DUN1, active compounds read low 1.01 | locus YDL134C, strain PPH21, active compounds read low 1.02 | locus YDL185W, strain tfp1, active compounds read low 1.01 | locus YDL192W, strain arf1, active compounds read low 1.01 | locus YDR001C, strain nth1, active compounds read low 0.975 | locus YDR069C, strain doa4, active compounds read low 1 | locus YDR101C, strain arx1, active compounds read low 0.992 | locus YDR137W, strain rgp1, active compounds read low 1.01 | locus YDR159W, strain sac3, active compounds read low 0.989 | locus YDR162C, strain NBP2, active compounds read low 1.01 | locus YDR195W, strain ref2 0.963 | locus YDR297W, strain sur2, active compounds read low 0.993 | locus YDR318W, strain mcm21, active compounds read low 1.01 | locus YDR334W, strain swr1, active compounds read low 0.958 | locus YDR335W, strain msn5, active compounds read low 0.963 | locus YDR388W, active compounds read low 1.01 | locus YDR392W, strain spt3, active compounds read low 0.975 | locus YDR502C, strain sam2, active compounds read low 0.999 | locus YEL003W, strain gim4, active compounds read low 0.978 | locus YEL037C, strain rad23, active compounds read low 0.978 | locus YEL061C, strain CIN8 (second series), active compounds read low 0.999 | locus YEL061C, strain CIN8, active compounds read low 1.01 | locus YER015W, strain faa2, active compounds read low 0.974 | locus YER016W, strain bim1, active compounds read low 0.986 | locus YER110C, active compounds read low 1.01 | locus YER111C, strain swi4, active compounds read low 0.978 | locus YER155C, strain BEM2 (second series), active compounds read low 1 | locus YER155C, strain BEM2, active compounds read low 1.01 | locus YER167W, strain BCK2, active compounds read low 1.01 | locus YFR010W, strain ubp6, active compounds read low 0.99 | locus YGL078C, strain dbp3, active compounds read low 1 | locus YGL086W, strain mad1, active compounds read low 1.01 | locus YGL167C, strain pmr1, active compounds read low 0.981 | locus YGL173C, strain kem1, active compounds read low 0.982 | locus YGL227W, strain vid30, active compounds read low 0.997 | locus YGL240W, strain doc1, active compounds read low 0.994 | locus YGL248W, strain PDE1, active compounds read low 1.01 | locus YGL253W, strain hxk2, active compounds read low 0.991 | locus YGR135W, strain pre9, active compounds read low 1 | locus YGR229C, strain SMI1, active compounds read low 1.01 | locus YGR252W, strain gcn5, active compounds read low 0.998 | locus YHR013C, strain ard1, active compounds read low 0.96 | locus YHR027C, strain rpn1, active compounds read low 0.986 | locus YHR030C, strain SLT2, active compounds read low 1.01 and 0.993 | locus YHR079C, strain IRE1 (second series), active compounds read low 1.01 | locus YHR079C, strain IRE1, active compounds read low 0.978 | locus YHR094C, strain hxt1, active compounds read low 1.01 | locus YHR129C, strain ARP1, active compounds read low 1 | locus YHR142W, strain chs7, active compounds read low 0.978 | locus YHR200W, strain rpn10, active compounds read low 1 | locus YIL066C, strain RNR3, active compounds read low 1.01 | locus YIL073C, strain SPO22, active compounds read low 1.08 | locus YIL125W, strain kgd1, active compounds read low 1 | locus YIR030C, strain dcg1, active compounds read low 1.01 | locus YJL092W, strain hpr5, active compounds read low 0.973 | locus YJL095W, strain BCK1 (second series), active compounds read low 0.994 | locus YJL095W, strain BCK1, active compounds read low 0.987 and 0.977 | locus YJL115W, strain asf1, active compounds read low 0.977 | locus YJL129C, strain trk1, active compounds read low 0.964 | locus YJL134W, strain LCB3, active compounds read low 1.01 | locus YJL154C, strain vps35, active compounds read low 0.976 | locus YJL164C, strain tpk1, active compounds read low 1 | locus YJL166W, strain qcr8, active compounds read low 0.982 | locus YJL168C, strain set2, active compounds read low 1.01 | locus YJL187C, strain SWE1 (second series), active compounds read low 1 | locus YJR043C, strain POL32, active compounds read low 1.04 | locus YJR066W, strain TOR1, active compounds read low 0.955
